# Measurements as given in PubChem BioAssay.
# Where “and” joins values, the source holds several entries; their conditions need not be identical. Identical values can stand only once. Calls of active or inactive are those of the source.
# Assays:
# [1] = A549 cell viability effects, profiling panel, calcein-AM fluorescence, 48 h, basal (AID 1162); settings: higher = more signal
# [2] = adipocyte viability effects, profiling panel, cell-based, 3T3-L1 adipocytes, calcein-AM fluorescence, 48 h, basal (AID 1163); settings: 3T3-L1 adipocytes viability, higher = more signal
# [3] = HepG2 cell viability effects, profiling panel, calcein-AM fluorescence, 48 h, basal (AID 1164); settings: higher = more signal
# [4] = MM1S cell viability effects, profiling panel, calcein-AM fluorescence, 48 h, basal (AID 1165); settings: higher = more signal;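 note: viability of MM1S multiple myeloma cells under basal unstimulated conditions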
# [5] = basal RPMI8226 viability, no added stimulus, profiling panel, cell-based, calcein-AM fluorescence, 48 h, PK04 Diversity Set (AID 1166); settings: RPMI8226 myeloma viability, higher = more signal;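 note: cells grown under basal conditions without added stimulus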
# [6] = basal HepG2 mitochondrial membrane potential changes, profiling panel, cell-based, JC-1 fluorescence, 24 h, 100 nL compound (AID 1167); settings: higher = more signal
# [7] = basal 3T3-L1 adipocyte mitochondrial potential changes, profiling panel, cell-based, JC-1 fluorescence, 3T3-L1 adipocytes, 24 h, 100 nL compound (AID 1168); settings: JC-1 mitochondrial fluorescence, higher = more signal, called active from +8 up or from −8 down
# [8] = basal RPMI8226 mitochondrial membrane potential changes, profiling panel, cell-based, JC-1 fluorescence, 24 h, 100 nL compound (AID 1169); settings: RPMI8226 myeloma, JC-1 mitochondrial potential fluorescence, higher = more signal
# [9] = basal MM1S mitochondrial membrane potential changes, profiling panel, cell-based, JC-1 fluorescence, 24 h, 100 nL compound (AID 1170); settings: higher = more signal
# [10] = A549 lung cancer cell viability effects, profiling panel, resazurin fluorescence, 24 h, PK04 Diversity Set (AID 1171); settings: higher = more signal, called active from +8 up or from −8 down
# Note: test concentration not given here.
Structure (SMILES),z-score [1],z-score [2],z-score [3],z-score [4],z-score [5],z-score [6],z-score [7],z-score [8],z-score [9],z-score [10]
CCOC(=O)NN=C1C[C@@H](O)[C@@H](O)[C@@H]2[C@@H]3C(=O)N(Cc4ccccc4)C(=O)[C@@H]3CC[C@@H]12,-0.226,-0.0135,-1.29,0.599,-0.461,0.548,0.152 (inactive),0.387,-0.979,0.0002 (inactive)
CCOC(=O)c1ccc(NC(=O)O[C@H]2[C@H](OC(=O)Nc3ccccc3)[C@H](OC(=O)Nc3ccccc3)[C@@H](OC)O[C@@H]2CO)cc1,-0.299 and -1.3,0.207 and 0.7,-1.02 and -1.9,-1.08 and -3.02,-0.636 and -3.24,-0.171 and -1.02,1.31 (inactive) and -0.302 (inactive),-0.396 and -0.968,-0.45 and -1.27,-1.11 (inactive) and -3.2 (inactive)
C=CC[C@@H](O)c1ccc(O)c(F)c1,-0.562 and 0.575,0.207 and 0.747,-0.804 and -0.172,-1.11 and 1.1,-0.508 and -1.15,-1.48 and -0.00596,-1.3 (inactive) and 1.47 (inactive),0.345 and 0.642,-0.347 and 1.29,-0.694 (inactive) and 0.0466 (inactive)
C=C[C@H](OC)[C@@H](O)c1ccc(O)c(F)c1,-0.52 and -0.4,-0.345 and -0.128,-0.0991 and 0.594,-1.17 and 1.06,0.544 and 0.196,-0.914 and 0.658,-0.186 (inactive) and -0.636 (inactive),0.675 and 0.679,-0.0752 and -0.474,-0.535 (inactive) and -0.0165 (inactive)
C=CC[C@@H](O)c1ccc(O)c2ccccc12,0.292 and 0.405,-0.0851 and -0.0172,0.23 and -0.354,-2.77 and -2.68,-3.06 and -4.28,-2.14 and -2.66,0.0544 (inactive) and -0.0565 (inactive),-0.887 and -0.994,-1.63 and -1.56,-0.308 (inactive) and -0.572 (inactive)
CC(=O)OC[C@H]1O[C@H](C#CC(C)(C)C)C=C[C@@H]1OC(C)=O,-0.327,-0.274,-0.24,-3.02,-1.73,-0.888,0.386 (inactive),-0.776,0.085,-0.595 (inactive)
CCOC(=O)[C@@H]1CC2O[C@]23C[C@@H]1C(=O)N1CCC[C@@H]1[C@H]3O[Si](C)(C)C(C)(C)C (stereo not given in full),-0.889 and -0.825,0.838 and 0.26,-0.526 and -0.885,0.0049 and -3.22,-0.55 and -0.467,-0.904 and -1.08,-0.744 (inactive) and -0.631 (inactive),-0.387 and -0.407,0.781 and -1.86,-0.438 (inactive) and -0.287 (inactive)
C[C@@H]1CC[C@@H](C(=O)O)N[C@H]1c1ccc(-c2ccco2)cc1,1.11,-0.396,0.229,0.617,0.404,1.49,0.309 (inactive),-0.636,0.496,0.115 (inactive)
C=C[C@@H](C)[C@@H](O)c1ccc(O)c2ccccc12,0.799 and -0.778,-0.468 and 0.56,-0.165 and -1.36,-2.83 and -2.76,-1.07 and -1.45,-2.11 and -2.44,-0.672 (inactive) and -0.253 (inactive),-0.994 and -0.39,-1.51 and -1.39,-0.852 (inactive) and -0.3 (inactive)
COC(=O)C1=C(C)N(Cc2ccccc2)C2=C3C(=O)N(C)C(=O)[C@@H]3[C@@](O)(C(=O)OC)C(=O)N2[C@@H]1c1ccccc1,0.77 and 0.914,-0.159 and 0.143,0.215 and 1.05,-0.607 and -0.213,0.0606 and 0.359,0.981 and 0.11,-0.531 (inactive) and 0.96 (inactive),0.134 and -0.542,0.739 and 0.467,1.18 (inactive) and -1.08 (inactive)
CCCCN1CC=CC23O[C@@H]4C=CCCOC(=O)C4[C@H]2C(=O)N(C(C)CO)[C@@H]3C1=O (stereo not given in full),-0.301 and -0.336,-0.457 and -0.57,-0.469 and -0.612,1.07 and 0.893,-0.736 and -0.717,-0.494 and -0.753,-0.433 (inactive) and -0.828 (inactive),-0.129 and 0.0982,-0.686 and -0.347,0.237 (inactive) and -0.595 (inactive)
CCCCCN1CC=CC23O[C@@H]4C=CCCOC(=O)C4[C@H]2C(=O)N(C(C)CO)[C@@H]3C1=O (stereo not given in full),-0.345 and -0.691,0.94 and -0.707,-1.46 and -0.31,0.737 and 0.402,0.254 and -0.282,-0.473 and -1.11,-0.354 (inactive) and -0.522 (inactive),0.861 and -0.0156,-0.141 and 0.641,1.08 (inactive) and 0.713 (inactive)
O=c1n(-c2ccccc2)c(=O)n2n1CC[C@@H]1C(=NOC[C@@H](O)COCc3ccco3)[C@H]3O[C@H]3[C@@H](O)[C@@H]12,-1.18 and 0.202,0.581 and -0.304,-0.0728 and -0.713,0.256 and -0.207,-0.246 and -0.624,-0.16 and -1.1,0.127 (inactive) and -1.22 (inactive),-0.135 and 0.0289,0.181 and -0.00804,-1.03 (inactive) and -0.872 (inactive)
COC(=O)[C@@]1(Cc2ccccc2)[C@H]2c3cc(C(=O)N(C)C)n(Cc4ccc(C)c(F)c4F)c3C[C@H]2CN1C(=O)c1ccccc1,-3.17 and -1.66,0.42 and 0.702,-2.78 and -1.77,-3.27 and -3.16,-4.73 and -4.71,-2.92 and -1,-1.35 (inactive) and -1.29 (inactive),-0.926 and -0.872,-3 and -1.7,-3.06 (inactive) and -1.94 (inactive)
C=CCN(C(=O)C(c1cccs1)N(C(=O)/C=C\C(=O)O)c1c(Cl)cccc1CO)c1ccc(OC)cc1 (stereo not given),1.15 and 1.21,0.111 and 0.112,0.24 and 0.365,1.51 and -0.996,0.844 and 0.57,0.601 and -1.19,0.418 (inactive) and 0.623 (inactive),-0.74 and -0.0886,1.4 and -0.173,0.747 (inactive) and -0.246 (inactive)
C=CCN(C(=O)C1N(CCOCCO)C(=O)C2C(C(=O)O)C3C=CC21O3)c1ccc(OC)cc1 (stereo not given),-0.0891 and 0.163,-0.24 and 0.366,0.136 and 0.857,0.963 and -0.688,-0.25 and 0.0863,0.191 and -1.15,0.124 (inactive) and 1.32 (inactive),-0.0484 and 0.126,1.01 and 0.642,-0.237 (inactive) and 0.168 (inactive)
CC(CO)N1C(=O)[C@@H]2C3C(=O)OCCC=C[C@H]3OC23C=CCN(Cc2ccccc2)C(=O)[C@@H]13 (stereo not given in full),0.606 and 0.0694,0.888 and 0.458,0.237 and 0.113,0.34 and 0.311,-0.306 and -0.454,0.567 and 0.15,0.932 (inactive) and 0.902 (inactive),-0.914 and 0.0338,0.789 and 0.282,0.305 (inactive) and 0.147 (inactive)
C=C[C@@H](C)[C@H](O)c1ccc(O)c2ccccc12,-0.529 and -0.709,-0.134 and 0.136,-0.988 and -0.789,-2.66 and -2.63,-0.808 and -0.695,-1.66 and -1.91,-1.42 (inactive) and -0.865 (inactive),-0.333 and -0.269,-0.52 and 0.331,-0.28 (inactive) and -0.0127 (inactive)
CC(C)CCN1CCc2nc(-c3ccccc3)c3c(c2C1)CO[C@@H](C)C3,-0.0742,-0.626,1.15,-1.18,0.0677,0.361,-0.395 (inactive),-0.173,0.324,-0.191 (inactive)
CCOC(=O)C[C@H]1[C@H](OC(=O)c2ccccc2-c2ccccc2)[C@@H](NC(=O)c2ccccc2)c2cc(OCCCO)ccc2N1C(=O)c1ccc2ccccc2n1,0.916 and -0.393,0.804 and -0.0181,0.694 and 1.01,0.175 and -1.55,-0.749 and -0.483,0.733 and 1.5,0.408 (inactive) and 0.209 (inactive),-1.08 and 0.127,-0.627 and 0.14,0.65 (inactive) and 0.579 (inactive)
